The panel holds about 83,000 compounds, 20% with a hit somewhere; the sample as a whole holds those more often.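 Cell lines were cultured in 96-well plates, exposed to a single compound concentration, and assessed for percent growth 48 hours later.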 Values without a mark were called inactive. Activity calls are given as the source filed them. Rule for the calls: active = growth percent below 10; inactive = the rest.
How the values were obtained:
Assay in all cases: NCI-60 one-dose screen, 48 h (100 = growth as untreated, 0 = no growth, -100 = all killed)
Details in all cases: 10 µM unless noted
DU-145 prostate = system: DU-145 prostate
K-562 leukemia = system: K-562 leukemia
MALME-3M melanoma = system: MALME-3M melanoma
MDA-MB-231 breast = system: MDA-MB-231 breast
RXF 393 renal = system: RXF 393 renal
SF-268 CNS = system: SF-268 CNS
SF-295 CNS = system: SF-295 CNS
SF-539 CNS = system: SF-539 CNS
UACC-257 melanoma = system: UACC-257 melanoma
M14 melanoma = system: M14 melanoma
HCT-15 colon = system: HCT-15 colon
HT29 colon = system: HT29 colon
SNB-75 CNS = system: SNB-75 CNS
SNB-19 CNS = system: SNB-19 CNS
U251 CNS = system: U251 CNS
PC-3 prostate = system: PC-3 prostate
UACC-62 melanoma = system: UACC-62 melanoma
LOX IMVI melanoma = system: LOX IMVI melanoma
SK-MEL-5 melanoma = system: SK-MEL-5 melanoma
SK-MEL-28 melanoma = system: SK-MEL-28 melanoma

Row | Structure (SMILES) | growth (DU-145 prostate) | growth (K-562 leukemia) | growth (MALME-3M melanoma) | growth (MDA-MB-231 breast) | growth (RXF 393 renal) | growth (SF-268 CNS) | growth (SF-295 CNS) | growth (SF-539 CNS) | growth (UACC-257 melanoma) | growth (M14 melanoma) | growth (HCT-15 colon) | growth (HT29 colon) | growth (SNB-75 CNS) | growth (SNB-19 CNS) | growth (U251 CNS) | growth (PC-3 prostate) | growth (UACC-62 melanoma) | growth (LOX IMVI melanoma) | growth (SK-MEL-5 melanoma) | growth (SK-MEL-28 melanoma)
1 | COc1ccc2nc(-c3ccc(OC)c(OC)c3)cc(-c3nnc(SCC(=O)Nc4ccc(/C(C)=N\O)cc4)n3-c3ccccc3)c2c1 | 83.1% | 63.5% | 110% | 40.2% | 79.1% | 78.1% | 92.9% | 81.3% | 88% | 92.1% | 76.2% | 89.2% | 77.3% | 84.3% | 78.3% | 60.7% | 71.1% | -28.1% (active) | – | –
2 | CC1CCN(CCCCCOc2ccc3oc4cc(Cl)ccc4c(=O)c3c2)CC1 | 83.7% | 5.17% (active) | 9.78% (active) | 44.3% | 52.8% | 68.1% | 78.2% | 40.6% | -38.8% (active) | -50.1% (active) | -16.9% (active) | 5.89% (active) | 74.7% | 80.9% | 54.3% | 64.3% | -51% (active) | -25.6% (active) | -72.2% (active) | 57.5%
3 | CCCCOc1nc2ccc(C)cc2cc1/C=C/C(=O)/C=C/c1ccc2c(c1)OCO2 | 82.8% | 69.1% | 106% | 92.8% | 108% | 75.4% | 105% | 109% | 73.3% | 52.4% | 97.8% | 63.6% | 97.1% | 92.9% | 48.4% | 72.4% | 75.6% | 77.3% | 77.6% | 109%
4 | CN1CCN(S(=O)(=O)O[C@@H]2C(=O)N(c3cc4c5ccccc5ccc4c4ccccc34)[C@H]2c2ccc(F)cn2)CC1 | 94.4% | 74.7% | 115% | 38.8% | 77.6% | 79.7% | 96.5% | 104% | 88.1% | 90.9% | 84.8% | 82% | 74.6% | 85% | 78.6% | 63.9% | 86.5% | 84.5% | 88.7% | 113%
5 | Nc1cc(N)c(S(=O)(=O)O)cc1N=Nc1cc([N+](=O)[O-])ccc1O | 111% | 80.8% | 103% | 103% | 103% | 102% | 107% | 102% | 99.2% | 100% | 104% | 102% | 88.7% | 98.8% | 100% | 87.1% | 92.1% | 93.4% | 105% | 102%
6 | COc1ccc(C(=S)c2cc(OC)c(OC)c(OC)c2)cc1OC(=O)CCl | 9.36% (active) | 10.2% | 74.2% | 32.9% | 44.7% | 39.3% | 14.7% | 9.83% (active) | 56.7% | 12.6% | 14.3% | 24% | 53.8% | 31.4% | 4.79% (active) | 14.1% | 47.9% | 19.6% | -29.7% (active) | 67.8%
7 | C/C(=N\NC(=O)c1ccncc1)c1ccc(N)cc1 | 107% | 83.6% | 98.5% | 98.4% | 106% | 99.2% | 99.4% | 98.5% | 93% | 102% | 103% | 97.2% | 88.8% | 94.6% | 97.7% | 85.8% | 93.6% | 98% | 98.8% | 106%
8 | Nc1c(C(=O)Nc2ccccc2Cl)sc2nc3c(cc12)CN(Cc1ccccc1)CC3 | 94% | 99% | 75.5% | 105% | 110% | 81.5% | 100% | 102% | 128% | 107% | 95.7% | 101% | 113% | 109% | 114% | 104% | 101% | 99.7% | 97.7% | 102%
9 | CC(C)(C)c1nc2c(s1)c1nc(N)ncc1c1ccc(NS(=O)(=O)c3c(F)cccc3F)c(F)c12 | 49.9% | 66.3% | -31.6% (active) | 29.2% | 13.6% | 79.1% | 60.7% | 79.7% | -13.1% (active) | 7.08% (active) | 42.7% | 10.8% | 57.4% | 105% | 73% | 51.9% | -2.66% (active) | 20.5% | – | 4.5% (active)
10 | Fc1ccc(N/N=C/c2ccc(-n3cccn3)cc2)cc1 | 93.8% | 93.3% | 106% | 80.1% | 105% | 81.3% | 87.6% | 100% | 118% | 88.8% | 83% | 93.5% | 99.4% | 110% | 103% | 85.8% | 74.9% | 83.8% | – | 112%
11 | CCCCC1=c2c([nH]c3ccc(OC)cc23)=NC2C=CC=NC12 (stereo not given) | 98.8% | 72.1% | 108% | 79.9% | 92.8% | 93.1% | 106% | 93.7% | 126% | 101% | 84.2% | 77.8% | 92.9% | 104% | 103% | 86.1% | 94.5% | 91.4% | – | 112%
12 | O=C(O)CCNC1CCCCC1 | 112% | 100% | 144% | 100% | 137% | 97.8% | 131% | 95.7% | 20.9% | 93.3% | 99.4% | 106% | 90.3% | 91.2% | 94.2% | 94.8% | 100% | 94.1% | – | 100%
13 | Sc1cccc2cccnc12 | 27.1% | 9% (active) | 10.9% | 33.8% | 13.4% | 34.1% | 47.1% | 53.8% | 24.3% | -3.55% (active) | 30.1% | 15.8% | 52.8% | 42.7% | 23.2% | 43.7% | -3.89% (active) | 7.92% (active) | – | 36.3%
14 | CC(C)(C)CC(C)(C)Cc1ccc(OCCOCC[N+](C)(C)Cc2ccccc2)cc1 | 53.4% | 9.56% (active) | -40.2% (active) | -26.7% (active) | 16.5% | 20.7% | 73.5% | 30.9% | 2.66% (active) | 7.33% (active) | 97% | 9.89% (active) | -9% (active) | -7.68% (active) | 2.86% (active) | 10.1% | -36.1% (active) | 10.5% | – | 20.5%
15 | Cc1cc(Cl)cc(CN(Cc2ccccc2)Cc2c(O)ccc3ccccc23)c1O | 98.1% | 101% | 96.7% | 100% | 109% | 90.8% | 104% | 103% | 100% | 104% | 108% | 98.5% | 94.5% | 99.9% | 98.5% | 88.5% | 89.3% | 90.2% | – | 113%
16 | COc1ccc(-c2nnc(N3CCN(C(=O)CN4CCN(c5ccc(OC)cc5)CC4)CC3)nc2-c2ccc(OC)cc2)cc1 | -16.3% (active) | -56.7% (active) | -72.7% (active) | 8.6% (active) | -34.8% (active) | -32.4% (active) | -60.6% (active) | 32% | -8.52% (active) | -17.3% (active) | -40.9% (active) | 4.12% (active) | 65.7% | 96.1% | 4.4% (active) | -96.4% (active) | -48.2% (active) | -63.3% (active) | – | -84.1% (active)

Reference: PubChem BioAssay (NCI)
